# Measured values from PubChem BioAssay AID2553 (Johns Hopkins Ion Channel Center, 2010).
# Screen size: about 310,000 compounds; about 3,300 (1.1%) were called active.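 The calls were made as follows: active = B-score under library mean minus 3 SD, initial fluorescence not abnormally high, positive integrated signal ratio; inactive = the rest.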 The sample as a whole holds a higher share of actives than the screen did.
# Biological target: Short transient receptor potential channel 6 (Mus musculus) (UniProt Q61143)
# Sequence (Q61143 whole entry, looked up): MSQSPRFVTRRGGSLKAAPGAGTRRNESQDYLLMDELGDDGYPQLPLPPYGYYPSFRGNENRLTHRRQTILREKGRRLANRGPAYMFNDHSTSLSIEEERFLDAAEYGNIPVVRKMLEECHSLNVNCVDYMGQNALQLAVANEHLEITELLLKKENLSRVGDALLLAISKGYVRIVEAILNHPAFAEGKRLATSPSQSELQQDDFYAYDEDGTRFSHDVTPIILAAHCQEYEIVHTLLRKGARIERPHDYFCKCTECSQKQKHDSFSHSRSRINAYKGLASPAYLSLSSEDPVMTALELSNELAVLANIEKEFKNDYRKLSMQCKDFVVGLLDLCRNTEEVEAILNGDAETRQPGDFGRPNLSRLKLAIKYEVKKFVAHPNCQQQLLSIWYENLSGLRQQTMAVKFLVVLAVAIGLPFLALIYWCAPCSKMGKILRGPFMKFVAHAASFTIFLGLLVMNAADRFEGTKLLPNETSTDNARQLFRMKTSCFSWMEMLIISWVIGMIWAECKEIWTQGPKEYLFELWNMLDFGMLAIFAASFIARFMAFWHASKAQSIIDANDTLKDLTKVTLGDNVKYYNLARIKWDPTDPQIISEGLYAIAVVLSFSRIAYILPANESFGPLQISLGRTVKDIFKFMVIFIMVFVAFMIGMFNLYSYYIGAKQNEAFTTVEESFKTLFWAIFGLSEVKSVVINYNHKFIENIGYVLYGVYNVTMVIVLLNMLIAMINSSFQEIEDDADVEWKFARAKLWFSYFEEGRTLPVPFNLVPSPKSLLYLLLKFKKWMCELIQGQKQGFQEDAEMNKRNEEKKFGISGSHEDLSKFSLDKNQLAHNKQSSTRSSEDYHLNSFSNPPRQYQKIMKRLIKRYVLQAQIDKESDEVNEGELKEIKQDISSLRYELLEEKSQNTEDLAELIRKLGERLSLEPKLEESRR
# Assay: mouse TRPC6 channel inhibitors, primary screen, cell-based, HEK293, membrane potential dye (AID 2553);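 as to B-score: B-score derived from integrated fluorescence ratio over the kinetic read; more negative B-score means stronger inhibition of depolarization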
# Conditions: ACh-evoked depolarization, at 10 µM; hits give low values
row,SMILES,B-score
1,CCCC(=O)Nc1ccc(C(=O)NCCCn2ccnc2)cc1,-6.02 (active)
2,O=C(C[n+]1ccc2c(c1)nnn2-c1ccccc1)c1ccc(Cl)cc1,-5.81 (active)
3,O=C(NC(Nc1nc2ccc([N+](=O)[O-])cc2s1)(C(F)(F)F)C(F)(F)F)c1ccccc1,-10.2 (active)
4,O=C1CN(C(=O)c2ccccc2F)C(c2ccc(F)cc2)c2cc(F)ccc2N1 (stereo unspecified),-5.3 (active)
5,O=C(CSc1cccc[n+]1[O-])c1ccc(Cl)cc1,inactive
6,COc1ccc(C)cc1S(=O)(=O)Nc1cc2c3c(c1)CCC(=O)N3CCC2,inactive
7,O=C(N/N=C\C1CC=CCC1)c1ccc(Br)o1 (stereo unspecified),inactive
8,Cc1ccccc1-n1nnnc1SCCCC(=O)c1ccc(F)cc1,inactive
9,COc1ccccc1/C=C/CN1CCC(CO)(Cc2ccccc2)CC1,inactive
10,CCCOc1ccc(C2c3c(oc4cc(C)c(C)cc4c3=O)C(=O)N2CCCN2CCOCC2)cc1 (stereo unspecified),inactive
11,O=C(NCCc1c[nH]c2ccccc12)c1cccc(Br)c1,inactive
12,CCN(CC)c1ccc2cc(C(N)=O)/c(=N\NC(=O)c3ccncc3)oc2c1,-7.68 (active)
13,CC(C)[C@@H]1COC(c2cccc(C3=N[C@H](C(C)C)CO3)c2)=N1,inactive
14,Cc1cc(C)c2oc(C(=O)Nc3ccc(S(=O)(=O)Nc4nccc(C)n4)cc3)cc(=O)c2c1,inactive
15,Cc1ccc(C(=O)N2CC(=O)Nc3ccc(F)cc3C2c2ccc(F)cc2)cc1 (stereo unspecified),inactive
16,CCCc1cc(=O)oc2c(C)c(OC(C)C(=O)NCC(O)c3ccccc3)ccc12 (stereo unspecified),inactive
17,Clc1ccc(C2=CSC3=Nc4cccc5cccc(c45)N23)cc1,inactive
18,Cc1cccn2c(=O)c3cc(C#N)c(=NC(=O)c4cccnc4)n(CC4CCCO4)c3nc12 (stereo unspecified),inactive
19,CC(=O)NS(=O)(=O)c1ccc2c(c1)Cc1cc(S(=O)(=O)NC(C)=O)ccc1-2,inactive
20,O=C(NCCc1ccccc1Cl)C1CCC(=O)N(CCCc2ccccc2)C1 (stereo unspecified),inactive
21,COc1ccc(C(=O)C2CCCN(Cc3cccn3-c3ccccn3)C2)c(C)c1 (stereo unspecified),-12.5 (active)
22,COc1ccc(Cn2c(=O)cc(C)[nH]c2=S)cc1,inactive
23,CCC(C(=O)OCCN(CC)CC)c1ccccc1 (stereo unspecified),inactive
24,CCOC(=O)c1cc(NC(=O)c2ccc(Cl)cc2)c(=O)oc1-c1ccccc1,inactive

row,SMILES,B-score
1,CCc1ccc(N(C(=O)c2csnn2)C(C(=O)NC2CCCCC2)c2cccnc2)cc1 (stereo unspecified),inactive
2,CC1CC(C)CN(CCOc2cccc3ccccc23)C1 (stereo unspecified),inactive
3,CCCCn1c(=O)c(C(C)=O)c(O)c2ccccc21,inactive
4,CCN1CCC2(CCN(Cc3cn[nH]c3-c3ccc(OC)c(F)c3)C2)C1 (stereo unspecified),inactive
5,COc1ccc(C(=O)C2CCCN(Cc3ccc4nonc4c3)C2)c(C)c1 (stereo unspecified),inactive
6,Cc1cc(OCCCC(=O)NCCN2C(=O)S/C(=C\c3cccnc3)C2=O)ccc1Cl,inactive
7,COc1cccc2c1OCC(CN1CCN(C3CCCCC3)C(CCO)C1)=C2 (stereo unspecified),inactive
8,CC(Sc1nnc(CNC(=O)c2ccccc2F)n1C)C(=O)Nc1nccs1 (stereo unspecified),inactive
9,Cc1ccc(F)cc1NC(=O)N1CCCN(c2ccc(C(F)(F)F)cn2)CC1,inactive
10,COc1ccc(-c2cc(C(=O)Nc3ccccc3O)c3ccccc3n2)cc1,inactive
11,CCOC(=O)/C=C/CN(C(=O)OC(C)(C)C)S(=O)(=O)N1CC=CC1,inactive
12,COc1ccc(Cl)cc1NC(=O)CCS(=O)(=O)c1cc2c(cc1C)NC(=O)CO2,-5.71 (active)
13,O=C(NCCCn1ccnc1)C(=O)NCC1OCCN1S(=O)(=O)c1cc(F)ccc1F (stereo unspecified),inactive
14,CCS(=O)(=O)N1CCC(C(=O)N2CCN(c3ccccc3)CC2)CC1,inactive
15,O=S(=O)(c1ccc(Cl)s1)N1CCC2(CC1)OCCO2,inactive
16,COc1ccccc1Oc1ccc(N2CC(C(=O)OCC(=O)c3ccc(F)cc3)CC2=O)cc1 (stereo unspecified),inactive
17,CN(C)c1ccc(C2N(C)C(=O)c3ccccc3N2C)cc1 (stereo unspecified),-7.38 (active)
18,Cc1nc(-c2ccc(F)cc2)c(CC(=O)Nc2cccc(S(=O)(=O)N3CCOCC3)c2)s1,inactive
19,CC(=O)Nc1ccc(S(=O)(=O)NC2(C(F)(F)F)C(=O)NC(C)=C2C#N)cc1 (stereo unspecified),inactive
20,Cc1cc(C)c(S(=O)(=O)NCCCN2CCOCC2)cc1Br,inactive
21,c1ccc(-n2nnnc2-c2cccnc2)cc1,inactive
22,O=C(Nc1ccccc1[N+](=O)[O-])C1C(c2ccccc2)=C1c1ccccc1,inactive
23,CCN(CC)CCCNC(=O)COc1ccc2oc3c(c2c1)CCCC3,inactive
24,Cc1nc(NCCN)c(C#N)c2c1COC(C)(C)C2,inactive

row,SMILES,B-score
1,O=C(Nc1ccccc1-c1nc2ccccc2[nH]c1=O)c1cccs1,inactive
2,CCCCCCCCCCOC(=O)C[N+](C)(C)CC1CCCCC1O (stereo unspecified),-9.01 (active)
3,Cc1ccc(NC2CCCN(C(=O)CCc3cn[nH]c3)C2)cc1C (stereo unspecified),inactive
4,COc1ccc(NC(=O)CSc2nnc(-c3ccccc3F)n2C2CC2)cc1S(N)(=O)=O,inactive
5,COc1ccccc1NS(=O)(=O)N(C)C,inactive
6,COc1ccc(CNC(=O)C(=O)NCC2OCCN2C(=O)c2ccc(OC)cc2)cc1 (stereo unspecified),inactive
7,COCC1CCN(C(=O)C2CCC(=O)N(Cc3cccc(C(F)(F)F)c3)C2)CC1 (stereo unspecified),inactive
8,CCOC(=O)C1=NN(c2ccc(Cl)cc2)/C(=C/C2=NCCc3cc(OC)c(OC)cc32)S1,-5.5 (active)
9,NC(=O)COc1ccc(/C=N/NC(=O)C2CCCN2S(=O)(=O)c2ccc(Cl)cc2)cc1 (stereo unspecified),inactive
10,O=C(NCCc1ccccc1)c1ccc2c(c1)N(Cc1ccccc1)CCS2,inactive
11,Cc1ccc(S(=O)(=O)N2CCN(C(=O)c3ccc(-n4cncn4)c([N+](=O)[O-])c3)CC2)cc1,inactive
12,CC(NC(=S)Nc1ccc(OC(F)F)cc1)c1ccc(F)cc1 (stereo unspecified),-5.09 (active)
13,CC(=O)OC(C(=O)NC1CCCCC1)c1ccccc1 (stereo unspecified),inactive
14,Cc1ccccc1N1C(=O)C2ON(c3ccccc3)C(c3ccncc3)C2C1=O (stereo unspecified),inactive
15,Cc1ccccc1CSc1nnc(CCCCCNC(=O)OC(C)(C)C)o1,inactive
16,COc1ccc(S(=O)(=O)NCCOc2ccccc2)cc1F,inactive
17,CCCC(=O)Nc1ccc(Cl)c(NC(=O)c2ccc(Br)o2)c1,inactive
18,CCCCCCCCn1c2c(c(=N)c3c1CCC3)CCCC2,-6.1 (active)
19,CCOC(=O)N1CCC(N2Cc3cccc(C(=O)Nc4ccc(S(=O)(=O)N(CC)CC)cc4)c3C2=O)CC1,inactive
20,O=C(NC1C2CC3CC(C2)CC1C3)c1ccc(N2CCNCC2)c([N+](=O)[O-])c1 (stereo unspecified),-6.41 (active)
21,CNC(=O)c1ccsc1NC(=O)c1ccc(S(=O)(=O)N2CCOCC2)cc1,inactive
22,O=C(NCCO)C(=O)NCC(c1ccc2c(c1)OCO2)N1CCN(c2ccc(F)cc2)CC1 (stereo unspecified),inactive
23,CCOC(=O)c1cn(CC(=O)Nc2ccc(C(C)C)cc2)nn1,inactive
